Consider seven molecules from PubChem BioAssay (Tox21).

Several values for one entry are separate records, joined by “and”; a condition that tells them apart may be missing. Equal entries are not always repeated. Inconclusive results are not listed. Some compounds were tested as several samples or in several runs, with calls that do not always agree. Activity calls are given as the source filed them. Unless noted, calls come from the whole dose curve; as a rule, active = well fitted curve in the direction sought with a large enough effect in the repeat runs; inconclusive = weak or mixed curves; inactive = no such curve, though single readings can be large; an effect the other way counts as inactive or inconclusive.

Experiment [1] can be described thus: qHTS assay for small molecule agonists of the p53 signaling pathway (AID 651631; calls by dose curve; note: nearly all actives have a fitted effect of over 15% in size; note: potency is the fitted concentration of half-maximal effect). An outline of the steps: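 p53RE-bla HCT-116 cells; compounds 16 h, 37 °C; LiveBLAzer B/G FRET substrate 2 h RT; fluorescence intensity read-out, qHTS format.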
The nature of experiment [2]: qHTS assay for small molecule disruptors of the mitochondrial membrane potential (AID 720635). Note: potency is the fitted concentration of half-maximal effect. An outline of the steps:
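Mitochondrial membrane potential tracked with Mito-MPS dye, red aggregates (ex 540/em 590 nm) against green monomers (ex 490/em 535 nm). Compound treatment 1 hr at 37C, dye 30 min in HepG2.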
In general terms: qHTS replaces the single test concentration by a dilution series.

Experiment [3] can be described thus: qHTS assay to test for compound auto fluorescence at 590 nm (red) in HepG2 cells (AID 720674). A digest of the protocol: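 We screened compounds on adherent HepG2 cells, incubating them for an hour at 37 C in 5% CO2 before reading emission at 590 nm under 540 nm excitation; values reflect equivalence to Rose Bengal sodium fluorescence.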
Experiment [4] in a line: qHTS assay to test for compound auto fluorescence at 535 nm (green) in HepG2 cells (AID 720675).
Experiment [5] in a line: qHTS assay to test for compound auto fluorescence at 460 nm (blue) in HEK293 cells (AID 720678). A digest of the protocol:
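Cells were seeded and left to adhere for 4-5 hr at 37C. Compounds were then pin-transferred. After an overnight incubation at 37C under 5% CO2, intrinsic fluorescence at 405/460 nm was measured and referenced to triamterene.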

A short description of experiment [6]: qHTS assay to test for compound auto fluorescence at 590 nm (red) in HEK293 cells (AID 720679). A digest of the protocol:
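Each well held 2,000 HEK293 cells in medium containing 10% dialyzed FBS. Following 4-5 hr attachment at 37C, 23 nL test compound or DMSO was added; plates sat overnight, and red fluorescence (540/590nm) was recorded.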

Experiment [7] can be described thus: qHTS assay to test for compound auto fluorescence at 535 nm (green) in HEK293 cells (AID 720680).
The nature of experiment [8]: qHTS assay to test for compound auto fluorescence at 460 nm (blue) in HEK293 cell free culture (AID 720681). A digest of the protocol:
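Blue fluorescence (Ex 405/Em 460 nm, triamterene-equivalent) was read immediately after pin transfer of compound or DMSO into medium (DMEM, 10% FBS) without cells.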

Experiment [9] in a line: qHTS assay to test for compound auto fluorescence at 535 nm (green) in HEK293 cell free culture (AID 720682). An outline of the steps:
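Cell-free medium (DMEM, 10% FBS) receives compound or DMSO by pintool. Plate read directly at Ex 485/Em 535 nm. Signal converted to fluorescein equivalency.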

The nature of experiment [10]: qHTS assay to test for compound auto fluorescence at 590 nm (red) in HepG2 cell free culture (AID 720684). A digest of the protocol: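 Cell-free; medium MEM + 10% FBS; compound or DMSO added by pintool; read Ex 540/Em 590 nm; Rose Bengal sodium as red reference fluorophore.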
A short description of experiment [11]: qHTS assay to test for compound auto fluorescence at 460 nm (blue) in HepG2 cell free culture (AID 720685). A digest of the protocol:
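Cell-free plates of MEM plus 10% FBS received 23 nL compound or DMSO vehicle; blue-channel (405/460 nm) intensity scored against triamterene as reference fluorophore.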

Experiment [12] is described as follows: qHTS assay to test for compound auto fluorescence at 535 nm (green) in HepG2 cell free culture (AID 720686).
Experiment [13] is described as follows: qHTS assay to test for compound auto fluorescence at 460 nm (blue) in HepG2 cells (AID 720687). A digest of the protocol:
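Blue-channel autofluorescence (Ex/Em 405/460 nm, triamterene-equivalent) was measured after 1 hr compound exposure at 37 C, 5% CO2. Cells were HepG2, plated overnight at 37 C in MEM plus 10% FBS.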

Experiment [14] is described as follows: qHTS assay for small molecules that induce genotoxicity in human embryonic kidney cells expressing luciferase-tagged ATAD5 (AID 651632). Note: nearly all actives have a fitted effect of over 15% in size. A digest of the protocol:
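A rise in luciferase signal from ATAD5-tagged HEK293T cells marks genetic stress. Cells were exposed to compounds for 16 hr at 37C, 5% CO2, then luciferase was quantified after a 30 min room-temperature incubation with Amplite.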

A short description of experiment [15]: qHTS assay for small molecule agonists of the p53 signaling pathway - cell viability (AID 651633; calls by dose curve;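 note: p53RE-bla HCT reporter cells with a stable beta-lactamase p53 reporter; series mostly up to about 83 µM; nearly all actives have a fitted effect of over 30% in size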). An outline of the steps: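 Viability counter-read: CellTiter-Glo luminescence (30 min, room temperature) in the same p53RE-bla plates. These plates had been exposed to compounds for 16 h at 37 C.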
Experiment [16] in a line: qHTS assay for small molecule disruptors of the mitochondrial membrane potential - cell viability (AID 720634; calls by dose curve; note: nearly all actives have a fitted effect of over 20% in size; note: potency is the fitted concentration of half-maximal effect). An outline of the steps: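 Cytotoxicity was quantified from ATP content by CellTiter-Glo luminescence in the same wells as the MMP dye read-out. HepG2 (2,000 cells/well) were plated overnight and exposed to compounds for 1 hr at 37 C.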
Experiment [17] can be described thus: qHTS assay to test for compound auto fluorescence at 590 nm (red) in HEK293 cell free culture (AID 720683). A digest of the protocol:
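Red-channel autofluorescence of compounds in culture medium (DMEM, 10% FBS), no cells, measured at 540/590 nm. Rose Bengal sodium is the reference fluorophore for equivalence.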

Experiment [18] has as its target Glucocorticoid receptor (Homo sapiens) (UniProt P04150). The experiment is described as follows: qHTS assay to identify small molecule agonists of the glucocorticoid receptor (GR) signaling pathway (AID 720691; active = well fitted activation curve with a large enough effect in the signal ratio in the repeat runs, not every such curve was filed as active; the % refers to the signal ratio). A digest of the protocol: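 Agonist-mode qHTS in HeLa cells stably expressing a glucocorticoid-response-element beta-lactamase reporter. Fluorescence intensity read with FRET substrate (2 h, room temperature) after 18 h compound treatment at 37 C.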

Experiment [19] has the same target. Kind of experiment: qHTS assay to identify small molecule antagonists of the glucocorticoid receptor (GR) signaling pathway (AID 720692; active = well fitted inhibition curve with a large enough effect in the signal ratio in the repeat runs, not every such curve was filed as active; the % refers to the signal ratio; note: potency is the fitted concentration of half-maximal effect). A digest of the protocol:
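Inhibition of dexamethasone-driven (5 nM final) beta-lactamase expression was measured in GRE-reporter HeLa cells over 18 h at 37C. Fluorescence was read after 2 h with the B/G FRET substrate at room temperature.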

Experiment [20] can be described thus: qHTS assay for small molecules that induce genotoxicity in human embryonic kidney cells expressing luciferase-tagged ATAD5 - cell viability (AID 651634; calls by dose curve; note: nearly all actives have a fitted effect of over 25% in size; note: potency is the fitted concentration of half-maximal effect). An outline of the steps:
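Cytotoxicity counter-readout: after 15.5 hr compound treatment at 37C, live-cell protease activity in ATAD5-luciferase HEK293T cells measured by CellTiter-Fluor fluorescence, 30 min development at 37C.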

Glucocorticoid receptor (Homo sapiens), sequence (P04150 whole entry, looked up): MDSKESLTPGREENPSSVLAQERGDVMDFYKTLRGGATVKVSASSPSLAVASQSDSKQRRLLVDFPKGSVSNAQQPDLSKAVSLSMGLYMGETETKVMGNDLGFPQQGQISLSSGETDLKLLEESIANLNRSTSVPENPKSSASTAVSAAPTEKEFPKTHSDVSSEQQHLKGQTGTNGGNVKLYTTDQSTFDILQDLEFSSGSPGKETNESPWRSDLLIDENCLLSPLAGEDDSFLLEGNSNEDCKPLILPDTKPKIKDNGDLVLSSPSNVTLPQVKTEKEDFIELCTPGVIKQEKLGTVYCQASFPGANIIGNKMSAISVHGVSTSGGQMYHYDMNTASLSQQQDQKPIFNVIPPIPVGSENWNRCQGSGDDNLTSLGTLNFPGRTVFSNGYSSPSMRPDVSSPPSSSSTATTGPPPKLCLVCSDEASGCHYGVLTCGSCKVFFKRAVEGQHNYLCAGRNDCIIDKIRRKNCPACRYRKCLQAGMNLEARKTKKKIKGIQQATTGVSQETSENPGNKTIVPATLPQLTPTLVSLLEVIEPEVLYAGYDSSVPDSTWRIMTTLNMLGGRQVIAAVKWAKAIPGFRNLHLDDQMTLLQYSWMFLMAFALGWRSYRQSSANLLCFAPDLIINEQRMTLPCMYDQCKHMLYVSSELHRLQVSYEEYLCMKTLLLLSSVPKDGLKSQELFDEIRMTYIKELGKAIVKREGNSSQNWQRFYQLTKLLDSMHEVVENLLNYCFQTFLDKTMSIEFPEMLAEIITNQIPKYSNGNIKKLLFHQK

Turning to `O=Nc1ccc(Nc2ccccc2)cc1`, the Potency was 27.4 µM (active) in experiment [1] and 21.8 µM (active) in experiment [2]. Further, the molecule was called inactive in experiment [3], in [6] and in experiment [10]. In addition, the Potency entry in experiment [4], in experiment [5], in experiment [7], in [8], in experiment [9] and in [11] was “inactive” throughout. Further, the Potency result in [12] and in [13] was “inactive” in each case.
On to `O=C(O[C@@H]1Cc2c(O)cc(O)cc2O[C@@H]1c1cc(O)c(O)c(O)c1)c1cc(O)c(O)c(O)c1`, for which the Potency result in experiment [14], in experiment [15], in [16], in experiment [4], in [5] and in experiment [7] was “inactive” throughout. The Potency entry in experiment [9], in experiment [11], in [12], in experiment [13], in experiment [18] and in experiment [19] was “inactive” in each case. Besides, the Potency in experiment [2] was 27.4 µM (active). Further, the call in [3], in experiment [6], in experiment [17] and in experiment [10] was inactive.
For the molecule `COC(=O)/C=C/c1ccccc1`, the Potency entry in [14], in [15], in experiment [20], in experiment [16], in [4] and in experiment [5] was “inactive” each time. For the same molecule, the Potency result in [7], in [9], in experiment [11], in experiment [12], in [13] and in experiment [18] was “inactive” throughout. Also, the Potency result in experiment [19] is “inactive”. The call in experiment [3], in [6], in experiment [17] and in experiment [10] was inactive.
In the case of `C=CC(=O)OCCCCCCOC(=O)C=C`, the Potency in experiment [1] was 11 µM (active); in experiment [20], 31 µM (active); in experiment [19], 39.4 µM (active) and 43.6 µM (active). Besides, the Potency result in [16], in [2], in [4], in [5], in experiment [7] and in experiment [8] was “inactive” in each case. Besides, the Potency result in experiment [9], in experiment [11], in experiment [12], in experiment [13] and in experiment [18] was “inactive” in each case. Besides, the molecule was classed as inactive in experiment [3], in [6], in experiment [17] and in experiment [10].
Consider `CC(C)(C)NC(=O)[C@@H]1CN(Cc2cccnc2)CCN1C[C@@H](O)C[C@@H](Cc1ccccc1)C(=O)N[C@H]1c2ccccc2C[C@H]1O`, for which the Potency result in [1], in experiment [4], in experiment [5], in experiment [7], in experiment [8] and in experiment [9] was “inactive” in each case. The Potency entry in experiment [11], in experiment [12], in experiment [13], in experiment [18] and in [19] was “inactive” each time. Moreover, the Potency in experiment [16] is 13.3 µM (active) and inactive; in experiment [2] it was 7.5 µM (active). For the same molecule, the molecule was called inactive in experiment [6], in experiment [17] and in [10].
As to `CCCCCCC(O)CCCCCCCCCCC(=O)O` (stereo unspecified), the Potency entry in experiment [14], in [15], in experiment [20], in experiment [4], in [5] and in experiment [8] was “inactive” each time. Besides, the Potency entry in experiment [9], in experiment [11], in experiment [12], in [13] and in experiment [18] was “inactive” throughout. Also, the Potency result in [16] was “inactive and 54.5 µM (active)”; in [2] it was “inactive and 54.5 µM (active)”. The molecule was classed as inactive in experiment [3], in [6] and in [10].
As to `O=C(Cl)c1cccc(C(=O)Cl)c1`, the Potency result in experiment [14], in experiment [15], in experiment [20], in experiment [16], in experiment [2] and in [4] was “inactive” in each case. The Potency entry in [5], in experiment [7], in experiment [8], in experiment [9], in experiment [11] and in experiment [12] was “inactive” throughout. Further, the Potency result in experiment [13], in [18] and in experiment [19] was “inactive” throughout. Also, the molecule was classed as inactive in [3], in [6], in experiment [17] and in experiment [10].
